# Sampled rows, rich in hits. Any-hit rate of the full collection: about 2.8%.
# Pol kappa inh-1: inhibitors of human DNA polymerase kappa; hit rate 0.53% among 400,000; Potency, µM (titrated, usually from 107 µM), for the others: at the highest dose activity, negative = inhibition, most hits filed as inhibitors; Q9UBT6; AID 588579; purified Pol kappa, fluorescent DNA synthesis assay, 10 min; note: potency is the fitted concentration of half-maximal effect; % is set by controls: 0 for no effect and ±100 for the full control effect
#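 First, compounds were pin-transferred onto 10 nM Pol kappa. After 15 min at room temperature, substrate was added to 50 nM final. Fluorescence was then measured kinetically at 0 and 10 min.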
# Pol eta inh-1: inhibitors of human DNA polymerase eta. recombinant Pol eta, fluorescent DNA replication assay. hit rate 1.2% among 390,000. Q9Y253. AID 588591. Potency, µM (doses to about 114 µM), for inactives: top-dose activity change, negative = inhibition, most hits filed as inhibitors; note: potency is the fitted concentration of half-maximal effect; % is set by controls: 0 for no effect and ±100 for the full control effect
#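 Pol eta at 10 nM preincubated with compounds 15 min at room temperature; reaction started with fluorescent substrate (50 nM final) and read kinetically at 0 and 10 min.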
# Pol beta inh: inhibitors of human DNA polymerase beta; Potency, µM (series often up to 114 µM), for the others: at the highest dose activity change, negative = inhibition, usual class: inhibitors; P06746; Pol beta primer extension/strand displacement, fluorescence kinetic; AID 485314; hit rate 1.3% among 340,000; note: potency is the fitted concentration of half-maximal effect; % is set by controls: 0 for no effect and ±100 for the full control effect
#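 10 nM enzyme + cpd, 15 min RT; start with substrate 50 nM final; read 0 min and after 10 min RT. Corrected, normalized data; 4-parameter Hill curve fit.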
# POLI inh: blocks human DNA polymerase iota activity; Q9UNA4; Pol iota fluorescent replication assay, 10 min; Potency, µM (series often up to 115 µM), for inactives: at the top dose activity, negative = inhibition, actives largely listed as inhibitors; hit rate 1% among 390,000; AID 588590; note: potency is the fitted concentration of half-maximal effect
#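 Pol iota at 10 nM preincubated 15 min with compounds at room temperature; reaction started with fluorescent substrate, 50 nM final. Fluorescence read kinetically at 0 and 10 min; buffer-only wells as negative control.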
# PI5P4Ka inh: PI5P4K alpha (human) kinase inhibition | hit rate 1.2% among 330,000 | max response, % | PI5P4Kalpha enzyme, ADP-Glo luminescence, 60 min; stronger effect = lower value | AID 652105; active = max response of -50% or lower; inconclusive = between -30% and -50%; inactive = -30% or higher; note: value at the top dose of about 77 µM; % is set by controls: 0 for no effect and ±100 for the full control effect
#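 ADP-Glo luminescence end-point read after a 60 min room-temperature kinase reaction of PI5P4Kalpha plus substrate, initiated with ATP at 5 microM final. Buffer: 0.038 M HEPES pH 7.4, EGTA, 0.1% CHAPS, 5% DMSO.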
# WRN inhibitor: inhibitors of human WRN helicase. Q14191. WRN helicase unwinding, fluorescent forked duplex, kinetic. Potency, µM (titrated, usually from 114 µM), for inactives: at the highest dose activity change, negative = inhibition, hits mostly inhibitors. hit rate 0.46% among 360,000; note: potency is the fitted concentration of half-maximal effect; % is set by controls: 0 for no effect and ±100 for the full control effect; nearly all actives have a fitted effect of over 55% in size
#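 WRN at 20 nM final was preincubated with compound for 15 min at room temperature; reaction started with 100 nM forked duplex oligonucleotide carrying fluorophore and quencher plus 2 mM ATP (final). Unwinding followed kinetically by red fluorescence (ex 525/em 598 nm).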
# TbPGK inh: blocks T. brucei phosphoglycerate kinase. Potency, µM (series often up to 57.5 µM), for the others: top-dose activity change, negative = inhibition, hits mostly inhibitors. hit rate 79% among 500. shares compounds with Pol kappa inh-1. TbPGK coupled GAPDH assay, Kinase-Glo luminescence; note: potency is the fitted concentration of half-maximal effect; % is set by controls: 0 for no effect and ±100 for the full control effect; nearly all actives have a fitted effect of over 65% in size
# Target sequence (P07378 whole entry, looked up): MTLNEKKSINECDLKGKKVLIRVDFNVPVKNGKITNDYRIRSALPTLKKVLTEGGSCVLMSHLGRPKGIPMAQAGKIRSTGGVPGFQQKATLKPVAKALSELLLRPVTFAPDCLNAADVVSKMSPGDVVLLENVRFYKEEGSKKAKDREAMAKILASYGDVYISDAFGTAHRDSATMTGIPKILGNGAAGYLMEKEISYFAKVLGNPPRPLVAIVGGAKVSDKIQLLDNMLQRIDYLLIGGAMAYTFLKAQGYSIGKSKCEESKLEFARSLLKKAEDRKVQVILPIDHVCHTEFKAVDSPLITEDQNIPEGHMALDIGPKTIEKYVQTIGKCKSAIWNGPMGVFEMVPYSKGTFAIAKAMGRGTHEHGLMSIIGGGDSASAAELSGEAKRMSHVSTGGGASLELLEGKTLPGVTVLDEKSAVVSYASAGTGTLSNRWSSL
# Pol iota confirm: Human Pol iota inhibitor confirmatory assay | shares compounds with Pol kappa inh-1 | Pol iota primer extension, TAMRA/BHQ fluorescence | Potency, µM, hits mostly inhibitors | hit rate 77% among 1,500; note: potency is the fitted concentration of half-maximal effect
# Pol kappa inh-2: confirmation of human DNA polymerase kappa inhibitors | shares compounds with Pol eta inh-1 | purified Pol-kappa, fluorescent strand-displacement substrate | Potency, µM, most hits filed as inhibitors | hit rate 76% among 920; note: potency is the fitted concentration of half-maximal effect
# Pol eta inh-2: confirmation of human DNA polymerase eta inhibitors; shares compounds with Pol eta inh-1; Pol eta primer extension, TAMRA/BHQ fluorescence, 10 min; Potency, µM, most hits filed as inhibitors; hit rate 64% among 2,600; AID 720502; note: potency is the fitted concentration of half-maximal effect
# Numbers without * were called inactive; ? = inconclusive; · = no result shown; [ ] = dose if it differs, or a comment. Unless noted, calls come from the whole dose curve; as a rule, active = well fitted curve in the direction sought with a large enough effect; inconclusive = small, poorly fitted or top-dose-only effect, or another doubt; inactive = no such curve, though single readings can be large; an effect the other way counts as inactive or inconclusive.
SMILES,Pol kappa inh-1,Pol eta inh-1,Pol beta inh,POLI inh,PI5P4Ka inh,WRN inhibitor,Pol iota confirm,Pol eta inh-2,others
CC(=O)Nc1cc(-c2ccc(F)cc2)cn2c(-c3ccc(F)c(Cl)c3)cnc12,·,·,·,·,-1,-9%,·,·,
O=C(O)CN1C(=O)/C(=C\c2cc([N+](=O)[O-])ccc2OCc2ccccc2Cl)SC1=S,?,22µM*,40µM*,28µM*,-72*,45µM*,?,?,
COC/C=C/C1=CC2=CC(=O)C(C)(OC(=O)c3cnc4ccccc4n3)C(=O)C2=CN1c1ccc(OC)cc1 (stereo not drawn),-7%,?,·,?,-29,6%,·,·,
Cc1ccc(S(=O)(=O)N2CCCCC2)cc1NS(=O)(=O)c1cccc(C(=O)O)c1,-18%,-11%,0%,-3%,-3,-27%,·,·,
O=C(O)c1cc(-c2ccc(/C=C3\NC(=O)N(c4ccccc4)C3=O)o2)ccc1Cl,45µM*,4µM*,22µM*,?,?,?,34*,15*,
CCN(C(=O)C(C)N1C(=O)/C(=C/c2ccco2)SC1=S)C1CCS(=O)(=O)C1 (stereo not drawn),28µM*,16µM*,11µM*,22µM*,-68*,50µM*,42*,27*,
COC(=O)c1ccc(COc2ccccc2/C=C/C(=O)c2ccc(OCC(=O)O)cc2)cc1,-8%,22µM*,50µM*,?,3,?,47*,48*,
CCOc1ccc(CCNC(=O)CS(=O)(=O)Cc2nc(-c3cccc(Cl)c3)oc2C)cc1,-1%,-11%,-2%,15%,·,·,·,·,
O=S(=O)(c1cc(O)ccc1O)c1cccc2c(S(=O)(=O)c3cc(O)ccc3O)cccc12,18µM*,4.5µM*,·,7.9µM*,-91*,32µM*,8.4*,15*,TbPGK inh=3.7µM*;Pol kappa inh-2=9.5*
COc1ccc(-n2c(SCC(=O)Nc3nccs3)nnc2-c2ccc(Cl)cc2)cc1,0%,?,·,13%,-16,-7%,?,·,
COC(=O)c1ccccc1-c1c2ccc(=N)cc-2oc2cc(N)ccc12,28µM*,50µM*,·,79µM*,-8,4.7µM*,24*,76*,Pol kappa inh-2=47*
O=C(O)C1C2C=CC(CC2)C1C(=O)O (stereo not drawn),?,11µM*,18µM*,?,-22,?,·,?,TbPGK inh=12µM*;Pol kappa inh-2=30*
O=C1NC(=Nc2ccccc2)S/C1=C\C=C\c1ccco1,20µM*,10µM*,2.5µM*,11µM*,-94*,50µM*,38*,27*,
Cc1ccc(S(=O)(=O)c2nc(-c3ccco3)oc2SC(C)c2ccccc2)cc1 (stereo not drawn),-17%,?,?,?,·,·,·,·,
Cn1c2ccccc2c2cnn(CC(=O)Nc3ccccc3F)c(=O)c21,-2%,-18%,2%,22%,·,·,·,·,
Cc1cc(/C=C(/C#N)c2nc3ccccc3[nH]2)c(C)n1-c1cc(C(=O)O)cc(C(=O)O)c1,40µM*,4µM*,14µM*,?,-79*,45µM*,38*,17*,
O=C(O)COc1ccccc1C=NNc1ccc([N+](=O)[O-])cc1S(=O)(=O)Nc1ccc(Cl)cc1,-34%,22µM*,·,?,?,?,84*,48*,Pol kappa inh-2=?
Cc1cc(C=O)c(C)n1-c1cccc(C(=O)O)c1,79µM*,4µM*,14µM*,18µM*,-5,-15%[11.6 µM],34*,21*,
Cc1ccc(-n2cccc2/C=C2/C(=N)N3C(=NC2=O)SN=C3S(C)(=O)=O)cc1Cl,?,14µM*,28µM*,22µM*,-74*,?,84*,?,
CCC[n+]1c(/C=C/c2c(OC)cc(OC)cc2OC)ccc2ccccc21,-21%,·,·,?,·,·,·,·,
Cc1ccc(C)c(NC(=O)C(Cc2ccccc2)n2cccc2)c1 (stereo not drawn),3%,-14%,0%,-12%,·,·,·,·,
Cc1cccc(NC(=O)CN2C(=O)N/C(=C\c3ccc(-c4cccc(C(=O)O)c4)o3)C2=O)c1,?,?,?,?,?,?,67*,27*,
COc1ccccc1-c1nnc2sc(-c3cnccn3)nn12,-40%,45µM*,?,?,·,?,75*,?,
CCCCn1c(NC(=O)c2ccccc2)c(C#N)c2nc3ccccc3nc21,?,?,40µM*,?,·,-35%,34*,24*,
CCc1ccc(OCC(=O)c2c(O)c3ccccc3oc2=O)cc1,-15%,-2%,-4%,?,-3,1%,·,·,
SMILES,Pol kappa inh-1,Pol eta inh-1,Pol beta inh,POLI inh,PI5P4Ka inh,WRN inhibitor,Pol iota confirm,Pol eta inh-2,others
CC1=C(C(=O)Nc2ccccc2C)C(c2ccc[nH]2)n2ncnc2N1 (stereo not drawn),32µM*,8.9µM*,40µM*,22µM*,·,·,21*,30*,
C/C=C/C=C\C(=O)Nc1cccc(C2=NOC3(C2)C[C@H](C(N)=O)N(C(=O)/C=C/C)C3)c1 (stereo partly drawn),?,22µM*,?,?,?,?,34*,38*,
O=c1[nH]c(=S)c2[nH]cnc2[nH]1,-5%,·,·,-19%,·,·,·,·,
O=c1c(-c2c(O)cc(O)c3c(=O)cc(-c4ccc(O)cc4)oc23)c(-c2ccc(O)cc2)oc2cc(O)cc(O)c12,35µM*,3.5µM*,3.2µM*,7.9µM*,-83*,56µM*,42*,43*,
Cc1ccc(N2NC(=O)/C(=C/c3ccc(-c4ccc(Cl)c(C(=O)O)c4)o3)C2=O)cc1C,-44%,?,-2%,?,-17,-19%[11.6 µM],·,·,Pol kappa inh-2=?
O=C(O)c1cn(C2CC2)c2cc(N3CCN(S(=O)(=O)c4ccc5c(c4)OCCO5)CC3)c(F)cc2c1=O,-4%,79µM*,-8%,-23%,-3,79µM*,27*,·,
